TRPML1 ag = human mucolipin-1 channel agonism; Q9GZU1; 410,000 compounds, 0.12% hits; TRPML1-expressing cells, Ca2+ dye fluorescence, FDSS; activation, % (no concentration beside the values); in the data active means activation above about 50%; inconclusive means mostly about 30% to 49%; further: 0% is about no effect
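Tetracycline-induced TRPML1-DL cells are seeded and incubated overnight before loading with a no-wash Ca2+ dye and quencher. Agonist activity is taken from the 110 s fluorescence read following compound pin-transfer on an FDSS, before EC80 54-4 challenge.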
TRPV1 PAM = enhances activation of the human vanilloid receptor TRPV1. Q8NER1. TRPV1-expressing cells, Fluo-8 calcium influx, capsaicin EC20 potentiation. potentiation, % at 8.33 µM. 320,000 compounds, 0.02% hits. AID 540277; in the data active means potentiation above about 80%; inconclusive means between about 30% and that limit; further: 0% is about no effect
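Cells expressing TRPV1 were dye-loaded with Fluo-8 and read kinetically: 10 s baseline, 3 min after compound (agonist portion), then 2 min after EC20 capsaicin (allosteric enhancer portion). Calcium-bound dye fluorescence at 480/520 nm.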
TRHR enhancer-1 = allosteric enhancers of human TRH receptor; P34981; 360,000 compounds, 0.66% hits; enhancement, % at 2 µM; TRHR cells, fluo-8 calcium fluorescence, EC20 TRH enhancement; in the data active means enhancement above about 30%; further: 0% is about no effect
Target sequence (P34981 whole entry, looked up): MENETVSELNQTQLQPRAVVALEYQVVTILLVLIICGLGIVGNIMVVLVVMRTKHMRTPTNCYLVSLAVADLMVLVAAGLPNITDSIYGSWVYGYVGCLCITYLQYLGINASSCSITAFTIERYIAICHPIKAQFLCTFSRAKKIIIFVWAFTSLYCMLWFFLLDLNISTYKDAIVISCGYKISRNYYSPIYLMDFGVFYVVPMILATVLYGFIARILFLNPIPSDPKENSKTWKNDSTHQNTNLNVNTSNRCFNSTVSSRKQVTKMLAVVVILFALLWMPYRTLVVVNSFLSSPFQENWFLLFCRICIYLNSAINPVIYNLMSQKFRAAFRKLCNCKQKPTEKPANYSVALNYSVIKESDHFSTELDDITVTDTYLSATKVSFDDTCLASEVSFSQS
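Enhancer read-out: after compound pinning and an initial kinetic agonist-mode read, an EC20 of TRH (10 nM final) was injected and fluo-8 calcium signal (Ex 480/Em 530) followed at 1 s/cycle for 100 cycles in TRHR-expressing cells.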
TRHR agonist-1 = activates the human TRH receptor | TRHR cells, calcium flux fluo-8, FDSS agonist mode | activation, % at 2 µM | 360,000 compounds, 0.18% hits | AID 493084; in the data active means activation above about 30%; further: 0% is about no effect
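Steps: seed TRHR cells overnight; add fluo-8 no-wash Ca dye, RT 30 min–1.5 h; record 10 s baseline; pin-transfer compounds; monitor fluorescence 1 cycle/s for the agonist window. Calcium increases flag candidate agonists.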
TRPV1 agonist = human TRPV1 agonism; AID 540275; activation, % at 8.33 µM; TRPV1-expressing cells, Fluo-8 calcium influx, agonist mode; 320,000 compounds, 0.19% hits; Q8NER1; in the data active means activation above about 80%; inconclusive means between about 30% and that limit; further: 0% is about no effect
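Cells expressing TRPV1 were dye-loaded with Fluo-8 and read kinetically: 10 s baseline, 3 min after compound (agonist portion), then 2 min after EC20 capsaicin (allosteric enhancer portion). Calcium-bound dye fluorescence at 480/520 nm.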
TRPML1 inh = blocks the human TRPML1 channel; Q9GZU1; TRPML1-inducible cells, Ca2+ dye fluorescence, FDSS; hits give low values; inhibition of EC80 agonist-evoked calcium signal; activity change, negative = inhibition, % (no concentration beside the values); 390,000 compounds, 0.02% hits; in the data active means activity change below about -50%; inconclusive means between about -30% and that limit;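 further: stimulus is agonist 54-4 at its EC80 concentration; on the % scale 0 is the no-effect control and ±100 the full control effect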
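TRPML1-DL cells, Tet-induced overnight (~16 h, 37 °C) at 1,500 cells/well, were loaded with Ca8 no-wash dye plus quencher for 45-90 min at room temperature. Compounds were pinned during FDSS kinetic reading; agonist 54-4 at EC80 (4 uM final) then added.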
TRHR enhancer-2 = confirmation of human TRH receptor allosteric enhancers; shares compounds with TRHR enhancer-1; TRH receptor cell assay, enhancer confirmation qHTS; activity change, negative = inhibition, % at 46.1 µM; 970 tested, under 10 active; AID 493076;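 further: compound effect scored on response to added TRH at EC20 of 10 nM; 0% is about no effect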
TRHR agonist-2 = confirmation of human TRH receptor agonists; TRHR-expressing cells, agonist activation read-out; AID 493078; Potency, µM (highest dose often 46.1 µM), for the others: top-dose activation, usual class: activators; 970 compounds, 8% hits; shares compounds with TRHR enhancer-1; further: potency means the concentration at half of the fitted maximal effect; 0% is about no effect; nearly all actives have a fitted effect of over 75% in size
Numbers without * were called inactive; ? = inconclusive; nt = not tested or not shown. An excerpt weighted towards active compounds, which were near 0.99% of everything screened. Unless noted, the call rests on the fitted dose curve; in most records, active means well fitted curve in the direction sought with a large enough effect; inconclusive means small, poorly fitted or top-dose-only effect, or another doubt; inactive means no such curve, though single readings can be large; an effect the other way counts as inactive or inconclusive.

SMILES	TRPML1 ag	TRPV1 PAM	TRHR enhancer-1	TRHR agonist-1	TRPV1 agonist	TRPML1 inh	TRHR enhancer-2	TRHR agonist-2
CC(C)CC(=O)N1C/C=C\C[C@@H](c2ccc(Cl)cc2)N(Cc2ccc(Cl)cc2)C(=O)[C@@H]1Cc1ccccc1	0	nt	nt	nt	nt	nt	nt	nt
CCOc1cc(/C=C/C(=O)Nc2ccc(C(=O)NCCN(CC)CC)cc2)ccc1OCC(C)C	0	8	42*	0	?	2	2	1%
O=C(COC(=O)c1cccnc1Cl)Nc1cccc(S(=O)(=O)N2CCCCC2)c1	-1	?	54*	0	2	-1	-6	4%
NC(=O)CN1CCOCCOCCN(CC(N)=O)CCOCCOCC1	0	-28	55*	-1	-7	9	?	-1%
O=C(C[n+]1ccncc1)c1ccc2ccccc2c1	-1	nt	nt	nt	nt	nt	nt	nt
CC1=CC(C)(C)N(C(=O)CN2C(=O)CCC2=O)c2ccccc21	0	-9	-5	0	1	-4	nt	nt
N#CN1CCC(NS(=O)(=O)c2ccc(F)cc2)CC1	nt	nt	4	1	nt	nt	nt	nt
Cc1ccccc1NC(=O)CN1CCOCC1	-1	-1	56*	0	0	34	14	0%
CN(C)c1ccc(/C=C2\NC(=O)NC2=O)cc1	0	nt	nt	nt	nt	nt	nt	nt
CN1N/C(=C\c2ccccc2)N=C2C(=O)N(C)C(=O)N=C21	0	nt	nt	nt	nt	nt	nt	nt
CC1(C)Cc2c(sc(NC(=O)c3ccc4ncsc4c3)c2C(N)=O)C(C)(C)N1	-1	-6	44*	0	2	-16	9	0%
O=C(C[n+]1cccc2cc(Cl)ccc21)c1cccc([N+](=O)[O-])c1	10	nt	nt	nt	nt	nt	nt	nt
O=C(NCCOc1ccccc1)C1CCC(=O)N(C2CCCCCC2)C1 (stereo not given)	0	7	58*	0	6	8	4	-1%
N#Cc1ccccc1S(=O)(=O)N1CCN(C(=O)C2COc3ccccc3O2)CC1 (stereo not given)	1	?	54*	0	1	19	-10	?
O=c1[nH]c(=S)c2n[nH]nc2[nH]1	-1	nt	nt	nt	nt	nt	nt	nt
C(=C\c1ccnc2ccccc12)/c1ccc(N2CCNCC2)cc1	1	nt	nt	nt	nt	nt	nt	nt
Cc1ccccc1-c1csc2ncnc(Sc3nnnn3C)c12	nt	nt	-1	-1	nt	nt	nt	nt
CN(C)c1ccc(/C=C/c2ccnc3ccc(N)cc23)cc1	9	nt	nt	nt	nt	nt	nt	nt
CN(C)c1ccc(/C=C2\C=Cc3ccccc32)cc1Cl	-1	nt	nt	nt	nt	nt	nt	nt
CCOC(=O)/C=C1\CN(Cc2ccc(OC)cc2)S(=O)(=O)c2ccc(C(F)(F)F)cc21	0	nt	nt	nt	nt	nt	nt	nt
C=C1C=C(C(F)F)n2ncc(C(=O)N3CCc4ccccc4C3)c2N1	-1	nt	nt	nt	nt	nt	nt	nt
CCCCN(C)CCCNC(=O)Cn1nc(CC)n2c(cc3sc(C)cc32)c1=O	1	nt	2	0	nt	-1	nt	nt
Cc1ccc(C)c2c(C)ccnc12	-1	nt	nt	nt	nt	nt	nt	nt
O=c1cc2oc3cc(O)c(O)cc3c(-c3ccccc3O)c-2cc1O	16	7	4	47*	17	14	5	10µM*
NS(=O)(=O)c1cccc(NC(=O)c2cccc(S(=O)(=O)N3CCCCCC3)c2)c1	0	nt	nt	nt	nt	-6	nt	nt
N#Cc1nc(NC2CCCC2)c2ncn(-c3cc(F)cc(F)c3)c2n1	nt	nt	-3	1	nt	nt	nt	nt
C/C(=N\NC(=O)c1ccc(Cn2cc(Br)cn2)o1)c1ccc(NC(=O)c2ccoc2C)cc1	-1	-1	61*	0	-10	23	10	8%
N#Cc1cc(-c2ccccc2)nc(NN)n1	1	-3	48*	0	-2	0	-16	-1%

High-throughput results (PubChem)
